Laboratory results as given in PubChem BioAssay (Tox21).
Records with an inconclusive call do not appear. Values without a mark were called inactive. The call rests on the fitted dose curve; in most records, active means well fitted activation curve with a large enough effect in the repeat runs; inconclusive means weak or mixed curves; inactive means flat fitted curve, though single readings scatter.

experiment: A CellTox Green Cytotoxicity Assay to monitor cytotoxicity in HepG2 cells - 8 hour (AID 1224890); conditions: CellTox Green fluorescence; series mostly up to 76.8 µM; cytotoxicity increase: at the top concentration; further: nearly all actives have a fitted effect of over 45% in size
Text: National Center for Advancing Translational Sciences [NCATS]
NIH Chemical Genomics Center [NCGC]
U.S. Environmental Protection Agency [EPA]
National Institutes of Environmental Health Sciences [NIEHS]
National Toxicology Program [NTP]
Cell-based models are critical for drug discovery. Determining the natural cytotoxic effects resulting from test compounds is an essential research activity. A CellTox Green Cytotoxicity Assay to monitor cytotoxicity in real time of continues cell culture during 40 hours of the compound treatment was used to screen Tox21 10K library compounds in HepG2 cells. CellTox Green Cytotoxicity Assay is a nonlytic, homogeneous, biofluorescent method to measure cytotoxicity in cell culture after experimental manipulation. The assay system uses a proprietary asymmetric cyanine dye that is excluded from viable cells but preferentially stains the dead cell's DNA. […] Viable cells produce no appreciable increases in fluorescence. Therefore, the fluorescence signal produced by the binding interaction with dead cell DNA is proportional to cytotoxicity.
The mixture of HepG2 cell suspension and reagents were dispensed at 600cells/6 ul/well in 1536-well tissue culture treated black solid bottom plates using a Multidrop dispenser. After the assay plates were incubated at a 37 C/5% CO2 incubator for 5 hours, 23 nL of compounds dissolved in DMSO, positive and negative controls was transferred to the assay plate by a pintool work station. The plates were incubated at 37 C for 40 hours. The fluorescence intensity were measured at 0h, 8h, 16h, 24h, 32h and 40h time points using ViewLux plate reader during compound treatment.
On the % scale 0 is the no-effect control and ±100 the full control effect.

Compared with `CC(C(=O)O)c1ccc2c(c1)CC(=O)c1ccccc1S2` (stereo not given), `O=C(OCC(O)CO)c1ccccc1Nc1ccnc2c(C(F)(F)F)cccc12` (stereo not given) is lower in “cytotoxicity increase” value: -2.67% [at 35.3 µM] for the first, -15.4% [at 35.3 µM] for the second.

Going from `Cc1cc2cc3c(C)cc(=O)oc3c(C)c2o1` to `Cc1cc(C(C)(C)C)c(O)c(C)c1CC1=NCCN1`, the “cytotoxicity increase” value rises from 0.0226% [at 35.3 µM] to 2.38% [at 35.3 µM].

Going from `O=C(NCCc1c[nH]c2ccccc12)c1cccnc1` to `CN(C)C(=O)CNC(=O)Cc1ccccc1`, the “cytotoxicity increase” value falls from -5.53% [at 35.3 µM] to -17.7% [at 35.3 µM].

Going from `CNS(=O)(=O)CCc1ccc2[nH]cc(C3CCN(C)CC3)c2c1` to `COC(=O)c1ccccc1C(=O)c1ccc(OCCN2CCCCC2)cc1`, the “cytotoxicity increase” value rises from -15.7% [at 35.3 µM] to 4.04% [at 35.3 µM].

Going from `COc1nccnc1NS(=O)(=O)c1ccc(N)cc1` to `Nc1ccc(S(=O)(=O)Nc2ccc(Cl)nn2)cc1`, the “cytotoxicity increase” value falls from 4.87% [at 35.3 µM] to 1.37% [at 35.3 µM].

First: COP(=O)(OC)OC(c1ccc(Cl)cc1)P(=O)(OC)OC (stereo not given)
Second: Cc1ccc2ccc(Cl)cc2n1
The “cytotoxicity increase” value of the first is lower: -9.19% [at 35.3 µM] for the first, 0.729% [at 35.3 µM] for the second.

First: Cc1ccsc1/C=C/C1=NCCCN1C
Second: Cc1c(I)c(=O)n(-c2ccccc2)n1C
The “cytotoxicity increase” value of the first is higher: -0.743% [at 35.3 µM] for the first, -3.92% [at 35.3 µM] for the second.

First: O=C(OCC1(COC(=O)c2cccnc2)CCCC(COC(=O)c2cccnc2)(COC(=O)c2cccnc2)C1O)c1cccnc1
Second: O=C(OCC(COC(=O)c1cccnc1)(COC(=O)c1cccnc1)COC(=O)c1cccnc1)c1cccnc1
The “cytotoxicity increase” value of the first is lower: -4.29% [at 35.3 µM] for the first, -0.427% [at 35.3 µM] for the second.

Compared with `CC(C)NCC(O)COc1cccc2[nH]ccc12` (stereo not given), `CCN(C)C(=O)Oc1cccc([C@H](C)N(C)C)c1` is lower in “cytotoxicity increase” value: -4.45% [at 35.3 µM] for the first, -9.2% [at 35.3 µM] for the second.

First: CN(CCOc1ccc(NS(C)(=O)=O)cc1)CCc1ccc(NS(C)(=O)=O)cc1
Second: O=C1c2cccc3c2[C@H](CCC3)CN1[C@@H]1CN2CCC1CC2
The “cytotoxicity increase” value of the first is lower: -14.7% [at 35.3 µM] for the first, 1.82% [at 35.3 µM] for the second.

Going from `C[C@@H](O)[C@H]1C(=O)N2C(C(=O)O)=C(SCCN=CN)C[C@H]12` to `CC(=O)NCCCCCC(=O)O`, the “cytotoxicity increase” value rises from -7.62% [at 35.3 µM] to -6.66% [at 35.3 µM].

Compared with `CCC(CC)CO`, `CCCCC(CC)COCCO` (stereo not given) is lower in “cytotoxicity increase” value: 13.3% for the first, -0.76% for the second.

Going from `C=CC(OCC)OCC` to `C=C(C)C(=O)OCCN(CC)CC`, the “cytotoxicity increase” value falls from 11.1% to -5.96%.

Going from `Cc1ccc(S(=O)(=O)O)c(C)c1` to `COc1ccc(Br)c(C)c1`, the “cytotoxicity increase” value rises from -2.46% to -1.25%.

Compared with `CC[C@H](C)C(=O)O[C@H]1C[C@H](O)C=C2C=C[C@H](C)[C@H](CC[C@@H](O)C[C@@H](O)CC(=O)O)[C@H]21`, `CC(C)OC(=O)CCCCC(=O)OC(C)C` is higher in “cytotoxicity increase” value: -0.0853% for the first, 0.409% for the second.

Compared with `N#Cc1ccc(C(=O)O)cc1`, `CN(C)c1ccc(C=O)cc1` is higher in “cytotoxicity increase” value: -12.8% for the first, -3.06% for the second.

Compared with `CC(C)CC(=O)O`, `C=C(C)C(=O)OCCNC(C)(C)C` is higher in “cytotoxicity increase” value: 0.336% for the first, 13.2% for the second.

First: C=C(C)C1CCC(C)(O)CC1 (stereo not given)
Second: CC1COc2ccccc2N1 (stereo not given)
The “cytotoxicity increase” value of the first is lower: -1.74% for the first, -0.0309% for the second.

Compared with `OCCCCC(O)CO` (stereo not given), `CCCCOC(=O)c1ccccc1` is higher in “cytotoxicity increase” value: 4.87% for the first, 6.67% for the second.

For `CC/C=C\CC1=C(C)CCC1=O`, the “cytotoxicity increase” value was -6.58%.

Work on `COC(=O)C1CC(=O)C(C(=O)OC)CC1=O` (stereo not given) yielded a cytotoxicity increase of -5.53% [at 6.97 µM].
